IP6K1 inhibitor – blocks human inositol hexakisphosphate kinase 1. IP6K1 kinase, ADP-Glo luminescence, 2 h; stronger effect = lower value. hit rate 0.81% among 140,000. activity change, % (series mostly up to about 58 µM). Q92551. AID 1645851; in the data active means activity change below about -25%
Target sequence (Q92551 whole entry, looked up): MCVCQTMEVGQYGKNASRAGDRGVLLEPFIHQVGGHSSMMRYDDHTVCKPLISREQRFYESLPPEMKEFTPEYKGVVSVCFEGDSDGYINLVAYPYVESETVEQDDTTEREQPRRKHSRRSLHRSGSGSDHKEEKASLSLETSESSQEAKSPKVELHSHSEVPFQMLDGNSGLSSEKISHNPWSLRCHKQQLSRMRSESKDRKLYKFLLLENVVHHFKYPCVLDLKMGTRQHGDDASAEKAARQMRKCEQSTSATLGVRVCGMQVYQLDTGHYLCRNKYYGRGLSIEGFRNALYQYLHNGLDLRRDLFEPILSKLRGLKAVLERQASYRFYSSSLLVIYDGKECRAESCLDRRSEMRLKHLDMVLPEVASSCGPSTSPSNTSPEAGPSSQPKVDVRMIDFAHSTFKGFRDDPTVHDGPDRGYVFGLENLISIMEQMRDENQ
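ADP-Glo luminescence measures ADP made by human IP6K1 during a 2 h RT reaction with ATP/IP6 (mix at 1.3 mM/130 uM); top library doses 57.5 and 19.1 uM final.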
KDM5B inhibitor – blocks human KDM5B histone demethylase activity. KDM5B demethylase, FDH-coupled NADH fluorescence (FDH is formaldehyde dehydrogenase). AID 1347165. hit rate 2.6% among 220,000. Potency, µM (highest dose often 57.7 µM), hits mostly inhibitors; further: nearly all actives have a fitted effect of over 70% in size
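Measured: NADH fluorescence change, 30 min, RT. System: KDM5BΔAP 200 nM final, H3K4me3 peptide, α-KG, Fe(II), ascorbate, NAD⁺ plus FDH, pH 7.5 HEPES. Compounds: titrated, 10 min pre-incubation with enzyme.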
IP6K1 conf – confirmation of human IP6K1 inhibitors. shares compounds with IP6K1 inhibitor. recombinant IP6K1 kinase, ADP-Glo luminescence, 2 h. Potency, µM (highest dose often 49 µM), most hits filed as inhibitors. hit rate 13% among 1,200. AID 1645852; further: nearly all actives have a fitted effect of over 65% in size
Large screens that a line does not name were inactive (follow-up assays come after a bar, where shown); ! = not confirmed by another sample. A selection: hits, their analogues and other compounds. The true share with any hit is near 2.8%. Unless noted, the call rests on the fitted dose curve; in most records, active means well fitted inhibition curve with a large enough effect; inconclusive means small, poorly fitted or top-dose-only effect; inactive means no such curve, though single readings can be large or run the other way.

Cc1ccc(CN(Cc2ccco2)C(=O)c2oc3c(C)c(C)ccc3c2C)cc1	IP6K1 inhibitor -29, KDM5B inhibitor inconclusive | IP6K1 conf inconclusive
O=C(NC1CCCC1)NC1CCN(Cc2cccc(-c3ccc(F)cc3F)c2)CC1	none (no result: KDM5B inhibitor)
Cc1c(C)n(Cc2ccc(-c3ccccc3C(=O)O)cc2)c2ccc(C(=O)N[C@@H](C)c3ccc([N+](=O)[O-])cc3)cc12	IP6K1 inhibitor -27 (no result: KDM5B inhibitor) | IP6K1 conf inconclusive
O=C(O)c1cc(-c2ccccc2CO)cc(S(=O)(=O)N2CCCCCC2)c1	IP6K1 inhibitor -30 | IP6K1 conf inactive
COc1ccc(Cn2ccc3nc(C)c(C(=O)Nc4cccc(SC)c4)cc3c2=O)cc1	KDM5B inhibitor inconclusive
COc1ccc2oc(=O)cc(CN3CCN(c4ccc(F)cc4)CC3)c2c1	IP6K1 inhibitor -25 | IP6K1 conf inactive
COc1ccc(-c2c(-c3cc(C(=O)O)ccn3)ncn2C)cc1	IP6K1 inhibitor -34.7 (no result: KDM5B inhibitor) | IP6K1 conf inconclusive
CS(=O)(=O)N[C@H]1C[C@H]2C(=O)Nc3ccc(-c4ccc5c(c4)OCO5)cc3C(=O)N2C1	none
CCN(CCCNC(=O)c1cc(Nc2ccc(OC)cc2OC)nc2ccccc12)c1cccc(C)c1	IP6K1 inhibitor -36.1, KDM5B inhibitor inconclusive | IP6K1 conf inactive
CCN(CC)C(=O)c1ccc(NS(=O)(=O)c2ccccc2C#N)cc1	none (no result: IP6K1 inhibitor)
Cc1cccc(NC(=O)Nc2nnc(N3CCCC3)s2)c1	none
Cc1ccc(C(CNC(=O)c2cc(=O)c3ccc(C)c(C)c3o2)N(C)C)o1 (stereo not drawn)	none (no result: IP6K1 inhibitor)
COc1cccc(CNC(=O)c2nn(C)c3c2CSc2ccccc2-3)c1	IP6K1 inhibitor -32, KDM5B inhibitor inconclusive | IP6K1 conf inconclusive
N#CCC(=O)c1ccsc1	none (no result: IP6K1 inhibitor)
O=C(NCc1ccco1)c1ccc2c(c1)N(Cc1ccc(Cl)cc1)C(=O)c1ccccc1S2	IP6K1 inhibitor -25.5, KDM5B inhibitor inconclusive | IP6K1 conf inconclusive
N#Cc1cccnc1N1CCC(CO)(Cc2ccccc2C(F)(F)F)CC1	KDM5B inhibitor inconclusive
O=C1CC(c2ccccc2)N(C(=O)CNC(=O)c2ccc(Cn3ccnc3)o2)CCCCCN1 (stereo not drawn)	none
C=CC(C)(C)C1(CC2NC(=O)C3CCCN3C2=O)C(=O)Nc2cc3c(cc21)C=CC(C)(C)O3 (stereo not drawn)	none (no result: KDM5B inhibitor)
COc1cc2ncnc(Nc3cccc(Br)c3)c2cc1OC	none (no result: IP6K1 inhibitor, KDM5B inhibitor) | IP6K1 conf inconclusive
Cc1ccc2cc(CCC(=O)NCc3cccs3)c(=O)[nH]c2c1	KDM5B inhibitor inconclusive
Cc1nn(-c2ccccc2)c(OC(=O)c2ccccc2Br)c1S(=O)(=O)c1ccccc1	KDM5B inhibitor inconclusive
Cc1ccc(S(=O)(=O)Nc2nc3ccccc3nc2Nc2ccc(F)cc2)cc1C	none (no result: IP6K1 inhibitor)
O=S(=O)(c1cccc(Cl)c1)n1c(/C=C/c2ccccc2Cl)nc2ccccc21	IP6K1 inhibitor -39, KDM5B inhibitor inconclusive | IP6K1 conf inconclusive
O=c1cc(-c2ccccc2)oc2ccccc12	IP6K1 inhibitor -29.8 (no result: KDM5B inhibitor) | IP6K1 conf inconclusive
Cc1ccc(C(=O)NC2=NC(c3ccc(C)cc3)CC(=O)N2)cc1 (stereo not drawn)	IP6K1 inhibitor -26 | IP6K1 conf inactive
CN(Cc1nc(-c2ccncc2)no1)C1CCC2(CCNCC2)CC1	IP6K1 inhibitor -41 | IP6K1 conf inactive
CC(=O)Nc1cccc(-c2cn(C)c(=O)n3cc(CN4CCNC(=O)C4)nc23)c1	none
Cc1ccc(C(=O)C(NC(=O)c2ccco2)Nc2ccc(C(=O)O)cc2)cc1 (stereo not drawn)	none (no result: IP6K1 inhibitor)
Cc1cn2nc(-c3nc(C4CCCN(C(=O)c5cccs5)C4)no3)cc2c(=O)[nH]1 (stereo not drawn)	none
Cc1ccc(OCC(=O)Nc2ccccc2OCc2cc(=O)n3ccccc3n2)cc1C	IP6K1 inhibitor -27 | IP6K1 conf inactive
COC[C@@H]1CN(C(=O)c2ccoc2)C[C@H]1c1ccccn1	none
Cc1oncc1C(=O)Nc1ccc(C(F)(F)F)cc1	none (no result: KDM5B inhibitor) | IP6K1 conf inactive
Cn1cc(CC(=O)N2CCCc3ncc(C(=O)N4CCCC[C@@H]4Cc4ccccc4)cc32)c2ccccc21	none
CC(C)OCCCNC(=O)CCCN1C(=O)CCn2nc(-c3cccn3C)cc21	IP6K1 inhibitor -33.9, KDM5B inhibitor inconclusive | IP6K1 conf inactive
CCN(CC)CCNC(=O)c1c(C)[nH]c(/C=C2\C(=O)Nc3ccc(Cl)cc32)c1C	none (no result: IP6K1 inhibitor, KDM5B inhibitor) | IP6K1 conf inactive
O=C(NCc1nnc2ccc(-c3ccc(Cl)cc3)nn12)c1ccco1	KDM5B inhibitor inconclusive
O=C(/C=C/c1ccccc1F)N1CCN(c2ccccn2)CC1	none (no result: IP6K1 inhibitor)
O=C(NCc1cccs1)c1nc2sccn2c1-c1ccncc1	none (no result: KDM5B inhibitor)
O=C(NOCC1CC1)c1ccc(F)c(F)c1Nc1ccc(I)cc1Cl	none (no result: KDM5B inhibitor) | IP6K1 conf inactive
COc1ccc(CC(=O)N2CCCC2C(=O)N2CCC(N3Cc4cccn4C3=O)CC2)cc1 (stereo not drawn)	none (no result: KDM5B inhibitor)
CC(C)c1ccc(-c2cc(=O)c3ccccc3o2)cc1	IP6K1 inhibitor -77.9 (no result: KDM5B inhibitor) | IP6K1 conf 3.26µM
O=S(=O)(c1ccccc1)c1nc(-c2ccco2)oc1SCc1ccc(F)cc1	KDM5B inhibitor inconclusive
CCONC(=O)C(C)Oc1ccc(OC)cc1 (stereo not drawn)	none (no result: IP6K1 inhibitor)
CC(C)c1ccc(/C=N/NC(=O)CCc2ccccc2)cc1	none (no result: IP6K1 inhibitor)
CN(C)c1cc(NC(=O)CNC(C)(C)C)c(O)c2c1C[C@@H]1C[C@H]3[C@H](N(C)C)C(=O)C(C(N)=O)=C(O)[C@@]3(O)C(=O)C1=C2O	none (no result: KDM5B inhibitor)
O=C1[C@@H]2C[C@@H](CN2C(=O)c2ccc(C(F)(F)F)cc2)Oc2ccccc2N1Cc1ccccn1	none
COc1ccc2c(CN3CCN(c4ccc(F)cc4)CC3)cc(=O)oc2c1	none (no result: IP6K1 inhibitor)
COc1ccc(Nc2ccnc(N3CCC(C(=O)N4CCCC4)CC3)n2)cc1	none (no result: KDM5B inhibitor)
Cc1[nH]c(/C=C2\C(=O)Nc3ccc(F)cc32)c(C)c1C(=O)NC[C@H](O)CN1CCOCC1	none (no result: KDM5B inhibitor) | IP6K1 conf inactive
Clc1ccc2c(c1)-n1cc(-c3ccccc3)nc1CO2	IP6K1 inhibitor -28 | IP6K1 conf inconclusive
COc1ccccc1-c1ccc(C(=O)N2CCC(NC(=O)c3ccccc3F)CC2)cc1	none (no result: KDM5B inhibitor)
Cc1nn(-c2ccccc2)c(OC(=O)c2ccccc2)c1S(=O)(=O)c1ccccc1	IP6K1 inhibitor -33, KDM5B inhibitor inconclusive | IP6K1 conf inactive
O=C(NCc1ccco1)c1cc(S(=O)(=O)C2CCS(=O)(=O)C2)ccc1F (stereo not drawn)	none (no result: IP6K1 inhibitor)
O=C(Nc1ccc(Cl)cc1Cl)c1cc2cccnn2n1	none
COc1ccccc1-c1noc(-c2nc(-c3ccc4c(c3)OCO4)no2)n1	none
O=C(Nc1cc(F)ccc1F)C1CCN(c2nc3ccccc3o2)CC1	none (no result: IP6K1 inhibitor)
Fc1ccc(CNc2nc(-c3ccccc3C(F)(F)F)nc3ccccc23)cc1	none (no result: IP6K1 inhibitor, KDM5B inhibitor) | IP6K1 conf inactive
Cc1ccc(C)c(Cn2cc(S(=O)(=O)c3ccc(Cl)cc3)c(=O)c3cc(F)ccc32)c1	IP6K1 inhibitor -25 | IP6K1 conf inactive
O=C(NCc1ccc(Cl)nc1)c1ccn2nccc2c1	none
CCNC(=O)N1CCCC(c2nn(C)c(=O)n2CC)C1 (stereo not drawn)	none
O=C(NCc1ccc2c(c1)OCO2)c1nc(-c2ccccc2)c2ccccn12	KDM5B inhibitor inconclusive
Cc1cc(C(=O)N2CCCC3(C2)Nc2cccnc2NC3=NCc2ccccc2)nn1C (stereo not drawn)	KDM5B inhibitor inconclusive
Cc1ccc(S(=O)(=O)N2CCN(Cc3ccccc3Cl)CC2)cc1	IP6K1 inhibitor -55.8, KDM5B inhibitor inconclusive | IP6K1 conf inactive

Bioassay records from PubChem.
